From PubChem BioAssay
Most compounds without a hit are left out; they make up all but 12% or so of the library.
HP1b chromo inh = HP1-beta chromodomain-methylated histone interaction inhibition; Potency, µM (doses to about 114 µM), usual class: inhibitors; AlphaScreen HP1-beta / biotin-H3K9me3 peptide binding; P83916; AID 540317; 0.56% of 390,000 active; note: nearly all actives have a fitted effect of over 70% in size
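Compound inhibition of the preformed complex between 50 nM HP1-beta and 50 nM biotinylated H3K9me3 peptide was read by AlphaScreen. Buffer was PBS pH 7.4 with 0.01% Tween-20. Incubations ran 30 min at room temperature, with 10 ug/mL donor/acceptor beads.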
JMJD2A Tudor = JMJD2A Tudor domain (human) inhibition; O75164; AlphaScreen JMJD2A-Tudor / H3K4me3 peptide binding; Potency, µM (titrated, usually from 114 µM), hits mostly inhibitors; 4.4% of 390,000 active; AID 504339; note: nearly all actives have a fitted effect of over 50% in size
Target sequence (O75164 whole entry, looked up, the tested form may be a part): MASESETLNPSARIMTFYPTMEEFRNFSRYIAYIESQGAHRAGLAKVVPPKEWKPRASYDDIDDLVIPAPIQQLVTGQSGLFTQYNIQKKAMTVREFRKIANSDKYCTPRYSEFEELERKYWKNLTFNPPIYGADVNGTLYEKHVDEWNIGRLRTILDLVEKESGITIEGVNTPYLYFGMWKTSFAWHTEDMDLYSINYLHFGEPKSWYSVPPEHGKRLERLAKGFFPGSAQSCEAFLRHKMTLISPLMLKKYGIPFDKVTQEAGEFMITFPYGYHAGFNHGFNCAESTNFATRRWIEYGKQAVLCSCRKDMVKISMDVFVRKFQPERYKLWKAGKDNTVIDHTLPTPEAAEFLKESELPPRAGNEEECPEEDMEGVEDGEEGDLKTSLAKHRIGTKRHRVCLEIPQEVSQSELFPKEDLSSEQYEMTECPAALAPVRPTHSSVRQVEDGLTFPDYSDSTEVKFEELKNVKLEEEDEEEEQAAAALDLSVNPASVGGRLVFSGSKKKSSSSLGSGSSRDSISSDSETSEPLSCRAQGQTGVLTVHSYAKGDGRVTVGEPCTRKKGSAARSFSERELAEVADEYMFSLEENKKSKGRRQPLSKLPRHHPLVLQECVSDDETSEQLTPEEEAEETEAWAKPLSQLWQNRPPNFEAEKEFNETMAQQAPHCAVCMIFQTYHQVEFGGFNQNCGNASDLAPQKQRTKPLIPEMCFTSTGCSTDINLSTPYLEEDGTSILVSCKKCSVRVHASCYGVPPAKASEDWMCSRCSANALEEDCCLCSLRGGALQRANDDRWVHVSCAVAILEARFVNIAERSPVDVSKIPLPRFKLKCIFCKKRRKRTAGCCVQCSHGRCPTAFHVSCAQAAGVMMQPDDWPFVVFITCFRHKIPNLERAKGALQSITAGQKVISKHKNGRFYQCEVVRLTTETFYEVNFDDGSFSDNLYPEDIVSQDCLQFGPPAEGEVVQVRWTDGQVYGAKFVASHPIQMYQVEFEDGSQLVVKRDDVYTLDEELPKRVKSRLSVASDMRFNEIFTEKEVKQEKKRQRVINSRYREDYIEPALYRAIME
PLK1 PBD inh = inhibitors of human PLK1 polo-box domain binding | AID 720504 | Potency, µM, usual class: inhibitors | 2.8% of 360,000 active | Plk1 PBD binding of FITC phosphopeptide, fluorescence polarization; note: series mostly up to about 57 µM; nearly all actives have a fitted effect of over 65% in size
G9a inh = blocks human histone lysine methyltransferase G9a; G9a H3K9 monomethylation, AlphaScreen, 2 h; AID 504332; 8.8% of 350,000 active; Potency, µM (titrated, usually from 102 µM), most hits filed as inhibitors; note: nearly all actives have a fitted effect of over 75% in size
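Chemiluminescent proximity detection of H3K9 monomethylation, read after 10 min bead incubation in the dark. Reaction: 20 nM G9a, 500 nM biotin-H3K9 peptide, 20 uM SAM cofactor, 2 h, room temperature, following 15 min enzyme-compound preincubation.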
Sfp inh = inhibitors of Bacillus subtilis Sfp phosphopantetheinyl transferase | Biochemical Sfp PPTase activity, qHTS | Potency, µM, hits mostly inhibitors | 3.5% of 310,000 active | AID 1490;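 note: the enzyme is Sfp with the accession as filed and its product quenches rhodamine fluorescence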
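Step 1, compound plus 15 nM Sfp-PPTase, 15 min, room temperature. Step 2, add rhodamine-CoA (5 uM) and BHQ-2-YbbR (12.5 uM). Step 3, read 525/598 nm fluorescence at 0 and 30 min.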
BAZ2B block = inhibitors of human BAZ2B bromodomain | AlphaScreen BAZ2B-H3K14Ac peptide displacement | Potency, µM (highest dose often 114 µM), most hits filed as inhibitors | 4.4% of 360,000 active | AID 504333; note: nearly all actives have a fitted effect of over 60% in size
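Complex of BAZ2B and biotin-H3K14Ac (50 nM apiece) forms over 30 min at RT, then faces library compounds up to 110 uM for another 30 min; AlphaScreen beads added, 20 min dark incubation, luminescence read.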
Large screens that a line does not name were inactive; ! = not active in a repeat. Calls come from the whole dose curve; as a rule, active = well fitted curve in the direction sought with a large enough effect; inconclusive = small, poorly fitted or top-dose-only effect, or another doubt; inactive = no such curve, though single readings can be large; an effect the other way counts as inactive or inconclusive.

Cc1cc(C)c(NC(=O)CCCCCNC2CCCCC2)c(C)c1	JMJD2A Tudor inconclusive, PLK1 PBD inh 27µM
CCc1c(C)sc(NC(=O)c2ccco2)c1C#N	PLK1 PBD inh inconclusive (no result: G9a inh)
CC(C)=NNC(=O)c1c(O)c2ccccc2[nH]c1=O	none (no result: G9a inh)
O=C(NCC(=O)N(Cc1ccccc1)C(C(=O)NC1CCCC1)c1ccncc1)c1ccco1 (centres undefined)	G9a inh 10µM
Cc1ccc(S(=O)(=O)N2CCCC(C(=O)O)C2)s1 (centres undefined)	JMJD2A Tudor inconclusive, PLK1 PBD inh 30µM, G9a inh inconclusive
COc1cccc(NC(=O)CSc2ccc(-c3ccco3)nn2)c1	Sfp inh 50µM, BAZ2B block inconclusive
CCCCCCn1c(SCC(=O)OC)nc2c1c(=O)[nH]c(=O)n2C	HP1b chromo inh inconclusive, JMJD2A Tudor inconclusive, PLK1 PBD inh 5.32µM, G9a inh 1.58µM, Sfp inh 15.8µM
CC(=O)NCc1ccc(C(=O)CSc2nnc(C3CC3)n2C2CC2)cc1	JMJD2A Tudor 22µM, G9a inh inconclusive (no result: Sfp inh)
CCN(CC)CCCN(Cc1cc2cc3c(cc2[nH]c1=O)OCCO3)C(=O)Nc1ccc(F)cc1	G9a inh inconclusive
COc1ccc(C(=O)Nc2ccc(N3CCCCCC3)cc2)cc1S(=O)(=O)N1CCOCC1	HP1b chromo inh inconclusive, JMJD2A Tudor 7.1µM, G9a inh inconclusive, BAZ2B block 28µM (no result: Sfp inh)
CCOC(=O)C(=O)CC(=O)c1ccc2c(c1)OCCO2	G9a inh 20µM, BAZ2B block 50µM
COC(=O)c1ccccc1NC(=O)CSc1nc(C)cc(C)n1	none
Cc1cccc(-n2c(N)cc(=O)[nH]c2=S)c1	G9a inh 50µM
COc1ccc(C2CC(=O)N(C)c3ccccc3S2)cc1 (centres undefined)	none
CSc1ncc(CN2CCCC(C(=O)Nc3ccc(-c4ccco4)cc3)C2)cn1 (centres undefined)	JMJD2A Tudor inconclusive, G9a inh 10µM, Sfp inh 14µM, BAZ2B block inconclusive
COc1ccc2cc(C)c3nnc(SCC(=O)Nc4cc(OC)c(OC)cc4C(=O)O)n3c2c1	PLK1 PBD inh inconclusive, G9a inh 40µM
O=C1CCCC2(O)C1C(c1cccc(Br)c1)NC(=O)N2Cc1ccccc1 (centres undefined)	G9a inh 45µM, Sfp inh inconclusive
COc1ccccc1N1CCN(C(=O)c2ccc3c(c2)CCN3S(C)(=O)=O)CC1	JMJD2A Tudor inconclusive, PLK1 PBD inh 21µM
CCN1CCN(CC(O)COc2ccc(Cl)cc2)CC1 (centres undefined)	JMJD2A Tudor inconclusive, BAZ2B block inconclusive
O=C(NCCO)C(=O)Nc1c2c(nn1-c1ccc(F)cc1)CSC2	G9a inh inconclusive (no result: PLK1 PBD inh, Sfp inh)
COc1ccc(C(=O)NC(=S)Nc2cccnc2)cc1Cl	JMJD2A Tudor inconclusive, G9a inh 50.1µM
C#CCSc1nc2sc3c(c2c(=O)n1C)CCC3	HP1b chromo inh inconclusive, JMJD2A Tudor 79µM, G9a inh 45µM, BAZ2B block 50µM
CC1(C)C=Cc2c(c3c(c4c(=O)c(-c5ccc(O)cc5)coc24)OC(C)(C)CC3)O1	JMJD2A Tudor inconclusive, G9a inh inconclusive
NNc1nc2sc3c(c2c(=O)n1C1CCCCC1)CCN(Cc1ccccc1)C3	G9a inh 50µM
CC1=C(C(=O)Nc2ccccn2)C(c2ccccc2)n2ncnc2N1 (centres undefined)	none
Cn1nnnc1SCC(=O)c1ccco1	G9a inh inconclusive, Sfp inh inconclusive
CCCCCn1c(CN2CCN(c3ccc(OC)cc3)CC2)nc2c1c(=O)[nH]c(=O)n2C	JMJD2A Tudor inconclusive, G9a inh inconclusive (no result: PLK1 PBD inh, Sfp inh)
Cc1cc(C)nc(NC(=O)C(C)C)n1	none
COc1cccc(CNC(=O)CSc2nc3ccccc3nc2Cc2ccc(C)cc2)c1OC	none (no result: PLK1 PBD inh, Sfp inh)
Cc1ccc2c(=O)c(C(=O)c3cccc(Cl)c3)cn(CC(=O)Nc3ccccc3C(F)(F)F)c2n1	none (no result: PLK1 PBD inh, Sfp inh)
COc1ccc(C(=O)N/N=C(/C)c2cccc(NC(=O)c3ccncc3)c2)cc1OC	none
O=C(Nc1cc(Cl)ccc1F)C1=COCCO1	none (no result: Sfp inh)
O=C(Nc1ccc(F)cc1)C1COc2ccccc2O1 (centres undefined)	G9a inh 40µM
O=C1/C(=C\c2ccco2)SC(=S)N1Cc1ccccc1	HP1b chromo inh inconclusive, JMJD2A Tudor 50µM, Sfp inh inconclusive, BAZ2B block 11µM
COc1ccc(/C=C2\SC(=S)N(CCC(=O)N(CCO)c3ccccc3)C2=O)cc1OC	none
S=c1[nH]nc(-c2ccco2)n1/N=C/C=C/c1ccco1	HP1b chromo inh inconclusive, JMJD2A Tudor 3.5µM, G9a inh 1.4µM, BAZ2B block inconclusive
Cc1ccc(C2c3[nH]c4ccccc4c3C[C@H]3C(=O)N(c4ccccc4C(=O)N4CCC[C@H]4C(=O)O)C(=O)N23)cc1 (some centres undefined)	PLK1 PBD inh inconclusive
CCn1c(C)nc2cc(S(N)(=O)=O)ccc21	JMJD2A Tudor 14µM, PLK1 PBD inh inconclusive (no result: G9a inh)
CC(C)(C)C1CCc2[nH]nc(C(=O)O)c2C1 (centres undefined)	JMJD2A Tudor inconclusive, BAZ2B block inconclusive
COc1ccc(N2CCN(C(=O)c3cn(C4CCCCC4)c(=O)c4c3c3ccccc3n4C)CC2)cc1	HP1b chromo inh inconclusive, JMJD2A Tudor inconclusive, G9a inh 10µM, BAZ2B block 7.1µM (no result: PLK1 PBD inh, Sfp inh)
CC(=O)N1c2ccc(S(=O)(=O)N3CCCCCC3)cc2CC1C(=O)NC(C)C (centres undefined)	G9a inh inconclusive (no result: PLK1 PBD inh, Sfp inh)
COc1ccc(C(NC(=O)C2CCN(CCCOc3ccccc3)CC2)c2cccs2)cc1 (centres undefined)	none (no result: HP1b chromo inh, JMJD2A Tudor, G9a inh, Sfp inh, BAZ2B block)
Cc1c(/C=N/NC(=O)COc2ccccc2[N+](=O)[O-])c2ccccc2n1C	none
O=C(NCCc1ccccc1)C(=O)NCC1OCCCN1S(=O)(=O)c1ccc(F)cc1 (centres undefined)	none
COc1ccc(OC)c(Nc2c3ccccc3nc3ccccc23)c1	HP1b chromo inh inconclusive, JMJD2A Tudor 22µM, BAZ2B block 50µM
c1ccc(CN2CCC(N3CCC(N4CCCCCC4)CC3)CC2)cc1	JMJD2A Tudor 1.4µM, G9a inh 45µM, Sfp inh inconclusive, BAZ2B block inconclusive
Cc1cc(F)ccc1S(=O)(=O)Nc1ccc(O)c(Sc2ncn[nH]2)c1	G9a inh 39.8µM, Sfp inh inconclusive
COc1cc(-c2n[nH]c(=S)n2-c2ccc(C)cc2)cc(OC)c1OC	JMJD2A Tudor 5.01µM, BAZ2B block 50.1µM (no result: G9a inh)
Cc1cccc(NC(=O)CCc2nc3sc4c(c3c(=O)[nH]2)CCCC4)c1	none (no result: Sfp inh)
COCCOC(=O)C1=C(C)NC2(O)c3ccccc3C(=O)C12O (centres undefined)	Sfp inh 89µM
Clc1cccc(-c2nnc3sc(-c4ccc5c(c4)OCO5)nn23)c1	G9a inh 10µM, Sfp inh 32µM (no result: HP1b chromo inh, JMJD2A Tudor, PLK1 PBD inh)
CCOC(=O)C1=C(C)N=c2s/c(=C/c3ccco3)c(=O)n2C1c1cccc(OC)c1 (centres undefined)	HP1b chromo inh inconclusive, JMJD2A Tudor inconclusive, G9a inh 16µM, Sfp inh 40µM, BAZ2B block 10µM
N#CCCn1c(=O)c(-c2cc(F)cc(F)c2)nc2cnc(OCc3ccccc3)nc21	Sfp inh inconclusive (no result: HP1b chromo inh, JMJD2A Tudor, PLK1 PBD inh, BAZ2B block)
